{"source": "PubChem BioAssay AID687022", "about": "(Broad Institute, 2013)", "note": "Among all 1,000 compounds or so, about 360 (36%) were called active.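 Rule for the calls: active = Fitted curve of melting temperature shift crosses the 1.0 threshold at or below the sample's highest valid tested concentration; inconclusive = Flat fit with activity 30 to 70, or invalid fit; inactive = Opposite direction, flat within 30, or no crossing.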 Only a sample is shown.", "data": [{"molecular_target": "Fibroblast growth factor 22 (Homo sapiens) (UniProt Q9HCT0)", "sequence (Q9HCT0 whole entry, looked up)": "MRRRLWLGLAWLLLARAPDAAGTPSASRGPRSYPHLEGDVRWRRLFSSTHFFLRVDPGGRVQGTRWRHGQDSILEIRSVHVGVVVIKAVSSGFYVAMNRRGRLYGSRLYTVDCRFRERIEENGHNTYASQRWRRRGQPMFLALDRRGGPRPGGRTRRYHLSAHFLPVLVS", "assay": "binders of human FGF22 protein, dose response, FGF22 synaptogenesis inhibitor project, biophysical, thermal shift, cherry-pick (AID 687022); note: reference of the scale not given here", "details": "recombinant FGF22 thermal shift, SYPRO orange melting; series mostly up to 38 µM", "values": [{"smiles": "O=C(N[C@@H]1C=C[C@@H](CC(=O)N2CCCCC2)O[C@@H]1CO)c1cccc(F)c1", "Tm shift activity": "inactive"}, {"smiles": "O=C(c1ccccc1F)N1CC(=O)N2[C@@H](CO)[C@H](c3ccc(-c4ccc(F)cc4)cc3)[C@@H]2C1", "Tm shift activity": "inactive"}, {"smiles": "Cc1ccccc1-c1ccccc1[C@@H]1[C@@H](C#N)N(C(=O)c2ccccc2)[C@H]1CO", "Tm shift activity": "inactive"}, {"smiles": "CCOC(=O)[C@]12CCCC=C1N(Cc1ccccc1)C(=O)[C@H](CC(=O)NCC1CCCCC1)C2", "Tm shift activity": "inactive"}, {"smiles": "O=C(Nc1ccc2c(c1)OCO2)c1cnn2cccnc12", "Tm shift activity": "inactive"}, {"smiles": "C[C@H]1CN([C@@H](C)CO)C(=O)c2cc(NC(=O)CCC(F)(F)F)ccc2O[C@H]1CN(C)CC1CC1", "Tm shift activity": "inactive"}, {"smiles": "C[C@H]1CN([C@@H](C)CO)C(=O)c2cc(NS(=O)(=O)c3ccccc3)ccc2O[C@@H]1CN(C)C", "Tm shift activity": "inactive"}, {"smiles": "C[C@H](CO)N1C[C@H](C)[C@H](CN(C)S(=O)(=O)c2ccc(F)cc2)Oc2ccc(NC(=O)c3ccncc3)cc2C1=O", "Tm shift activity": "inactive"}, {"smiles": "COc1cccc(NC(=O)OCCN2CCN(Cc3ccccc3)CCC2=O)c1", "Tm shift activity": "inactive"}, {"smiles": "O=C(Cn1[nH]c(=O)c2ccccc2c1=O)Nc1cccnc1", "Tm shift activity": "inactive"}, {"smiles": "COc1ccc(Br)cc1S(=O)(=O)Nc1ncccc1C", "Tm shift activity": "inactive"}, {"smiles": "Cc1cccnc1NC(=O)CCCN1C(=O)c2ccccc2C1=O", "Tm shift activity": "inactive"}, {"smiles": "Cc1ccc(-c2ccc([C@@H]3[C@@H](CO)N4C(=O)CN(C(=O)c5ccc(F)cc5)C[C@H]34)cc2)cc1", "Tm shift activity": "inactive"}, {"smiles": "Cc1cc(C(=O)O/N=C(\\N)c2ccncc2)ccc1[N+](=O)[O-]", "Tm shift activity": "inactive"}, {"smiles": "Cc1ccc(-n2c(O)c(C=NC3CCS(=O)(=O)C3)c3ccccc3c2=O)cc1C", "note": "(centres undefined)", "Tm shift activity": "inactive"}, {"smiles": "COCC(=O)NC[C@H]1[C@H](c2ccc(C3=CCCC3)cc2)[C@@H](CO)N1C(C)=O", "Tm shift activity": "inactive"}, {"smiles": "C[C@H]1CN([C@@H](C)CO)C(=O)c2cc(NC(=O)Cc3ccccc3)ccc2O[C@H]1CN(C)Cc1ccc2c(c1)OCO2", "Tm shift activity": "inactive"}, {"smiles": "COc1cc(OC)cc(C(=O)Nc2nc3ccc(S(C)(=O)=O)cc3s2)c1", "Tm shift activity": "inactive"}, {"smiles": "Cc1ccc(S(=O)(=O)Nc2ccc3c(c2)C(=O)N([C@@H](C)CO)C[C@@H](C)[C@@H](CN(C)C)O3)cc1", "Tm shift activity": "inactive"}, {"smiles": "C[C@@H]1CN([C@H](C)CO)S(=O)(=O)c2ccc(C#CC3CC3)cc2O[C@H]1CN(C)C(=O)c1ccncc1", "Tm shift activity": "inactive"}, {"smiles": "CC(C)(CNCc1ccccc1)NS(=O)(=O)c1ccc(Cl)cc1", "Tm shift activity": "inactive"}, {"smiles": "CCCCNC(=O)c1onc(CSc2ccc(C(C)C)cc2)c1C(=O)O", "Tm shift activity": "0.765% [at 5 µM] (inactive)"}, {"smiles": "Cc1noc(C)c1S(=O)(=O)N(C)C[C@H]1Oc2ccc(NS(=O)(=O)c3cccs3)cc2C(=O)N([C@@H](C)CO)C[C@H]1C", "Tm shift activity": "inactive"}, {"smiles": "COc1ccc(Nc2nnc(-c3ccncc3)s2)cc1Cl", "Tm shift activity": "inactive"}, {"smiles": "CO[C@H](CN(C)S(=O)(=O)c1cccc(Cl)c1)[C@H](C)CN([C@@H](C)CO)S(=O)(=O)c1cccc(Cl)c1", "Tm shift activity": "inactive"}, {"smiles": "C[C@@H]1CN([C@@H](C)CO)C(=O)c2cccc(NC(=O)C3CC3)c2O[C@H]1CN(C)Cc1ccncc1", "Tm shift activity": "inactive"}, {"smiles": "O=C(C[C@@H]1C=C[C@H](NC(=O)Nc2cc(F)ccc2F)[C@H](CO)O1)Nc1ccc(-c2ccccc2)cc1", "Tm shift activity": "inactive"}, {"smiles": "CCC(=O)N(NC1=NS(=O)(=O)c2ccccc21)S(=O)(=O)c1ccc(C)cc1", "Tm shift activity": "inactive"}, {"smiles": "CC(C)(C)NC(=O)CN(C(=O)CNS(=O)(=O)c1ccc(Cl)cc1)c1ccc2c(c1)OCCO2", "Tm shift activity": "inactive"}, {"smiles": "O=[N+]([O-])c1cccc(S(=O)(=O)Nc2ccc(S(=O)(=O)Nc3nccs3)cc2)c1", "Tm shift activity": "inactive"}, {"smiles": "O=[N+]([O-])c1ccc(Cl)c(S(=O)(=O)Nc2ccc(S(=O)(=O)N3CCOCC3)cc2)c1", "Tm shift activity": "inactive"}, {"smiles": "CC(=O)c1ccc(NS(=O)(=O)c2ccc(N)cc2)cc1", "Tm shift activity": "inactive"}, {"smiles": "CC(=O)c1sc(NC(=O)c2cc(=O)c3ccccc3o2)nc1C", "Tm shift activity": "inactive"}, {"smiles": "CCOc1ccc(N(CC(=O)NCCSc2ccccn2)S(=O)(=O)c2ccc(Cl)cc2)cc1", "Tm shift activity": "inactive"}, {"smiles": "N#C[C@@H]1[C@H](c2ccc(-c3cccnc3)cc2)[C@H](CO)N1C(=O)Nc1ccc(F)cc1", "Tm shift activity": "inactive"}, {"smiles": "CC(C)C#Cc1cnc2c(c1)C(=O)N([C@H](C)CO)C[C@H](C)[C@H](CN(C)C(=O)c1cnccn1)O2", "Tm shift activity": "inactive"}, {"smiles": "Cc1noc(C)c1NC(=O)Nc1ccc2c(c1)CC(=O)N([C@@H](C)CO)C[C@H](C)[C@@H](CN(C)Cc1ccc3c(c1)OCO3)O2", "Tm shift activity": "inactive"}, {"smiles": "CC(C)NC(=O)Nc1ccc2c(c1)C(=O)N([C@H](C)CO)C[C@H](C)[C@@H](CN(C)C(=O)NC(C)C)O2", "Tm shift activity": "inactive"}, {"smiles": "COc1cccc(NC(=O)N2C[C@H](O)COC[C@@H]3O[C@@H](CC(=O)NC4CCC4)CC[C@H]32)c1", "Tm shift activity": "inactive"}, {"smiles": "COc1ccc(CCNS(=O)(=O)CCNC(=O)c2ccc3c(c2)OCO3)cc1", "Tm shift activity": "inactive"}, {"smiles": "CSc1ccc(C(=O)NCC2CCN(C(=O)C(=O)c3cc4ccccc4o3)CC2)cc1", "Tm shift activity": "inactive"}, {"smiles": "C/C(CC(=O)Nc1cccc(Cl)c1Cl)=N\\NC(=O)C(=O)NC1CCCCC1", "Tm shift activity": "inactive"}, {"smiles": "O=C(CC1CC1)N1CC2(C1)[C@H](c1ccccc1)[C@H](CO)N2C(=O)c1cnccn1", "Tm shift activity": "inactive"}, {"smiles": "COCC(=O)Nc1ccc2c(c1)OC[C@@H](C)N(C)C[C@H](C)[C@@H](OC)CN(C)C2=O", "Tm shift activity": "inactive"}, {"smiles": "Cc1ccc(N(C(=O)c2csnn2)C(C(=O)NC2CCCC2)c2ccccn2)c(C)c1", "note": "(centres undefined)", "Tm shift activity": "inactive"}, {"smiles": "O=C(C1CCCC1)N1CC2(C1)[C@H](c1ccccc1)[C@@H](CO)N2CC1CC1", "Tm shift activity": "inactive"}, {"smiles": "C[C@H]1CN([C@@H](C)CO)C(=O)c2cc(C3=CCCC3)cnc2O[C@H]1CN(C)C(=O)CN(C)C", "Tm shift activity": "inactive"}, {"smiles": "Cc1cc(C(=O)Nc2cccc3c2O[C@@H](CN(C)C(=O)NC2CCCCC2)[C@@H](C)CN([C@H](C)CO)C3=O)n(C)n1", "Tm shift activity": "inactive"}, {"smiles": "Nc1n[nH]c(=S)n1/N=C1/C(=O)Nc2ccccc21", "Tm shift activity": "inactive"}, {"smiles": "O=C(COC(=O)CCCOc1ccc(Cl)cc1Cl)NCc1ccccc1", "Tm shift activity": "inactive"}, {"smiles": "Cc1ccc(NC(=O)COC(=O)Cn2cnc3c2c(=O)n(C)c(=O)n3C)cc1F", "Tm shift activity": "inactive"}, {"smiles": "O=C(NCC[C@@H]1CC[C@@H](NS(=O)(=O)c2ccccc2)[C@@H](CO)O1)c1ccc2c(c1)OCO2", "Tm shift activity": "inactive"}, {"smiles": "COCC(=O)N(C)C[C@@H]1Oc2cc(C#C[C@H](C)O)ccc2S(=O)(=O)N([C@@H](C)CO)C[C@H]1C", "Tm shift activity": "inactive"}, {"smiles": "CC(C)(CNS(=O)(=O)c1ccc2c(c1)OCCO2)N1CCOCC1", "Tm shift activity": "inactive"}, {"smiles": "Cn1c(=O)[nH]c(=O)c2c1nc(SCC(O)CO)n2CCCc1ccccc1", "note": "(centres undefined)", "Tm shift activity": "inactive"}, {"smiles": "Cc1[nH]c2ccccc2c1C(=O)C(=O)NCCOc1ccccc1", "Tm shift activity": "inactive"}, {"smiles": "O=[N+]([O-])c1ccc(/C=N/Nc2ccc3ccccc3c2)o1", "Tm shift activity": "inactive"}, {"smiles": "CCOC(=O)[C@@H]1[C@H]2COc3cc(OC)ccc3[C@H]2N2C(=O)N(c3ccc(C)cc3)C(=O)[C@]12C", "Tm shift activity": "inactive"}, {"smiles": "C[C@H](CO)N1C[C@H](C)[C@@H](CN(C)C(=O)Nc2cccc3ccccc23)Oc2c(NS(C)(=O)=O)cccc2C1=O", "Tm shift activity": "inactive"}, {"smiles": "C[C@H]1CN([C@@H](C)CO)C(=O)c2cc(NC(=O)c3ccncc3)ccc2O[C@@H]1CN(C)S(=O)(=O)c1cn(C)cn1", "Tm shift activity": "inactive"}, {"smiles": "C[C@H]1CN([C@@H](C)CO)C(=O)c2cc(NS(=O)(=O)c3ccccc3)ccc2O[C@@H]1CN(C)Cc1ccc(C(=O)O)cc1", "Tm shift activity": "inactive"}, {"smiles": "CCCCn1cnc2c(SCc3cccc(F)c3)nc(N)nc21", "Tm shift activity": "inactive"}, {"smiles": "O=C(COc1ccccc1)NCC(=O)NC1CCCCC1", "Tm shift activity": "inactive"}, {"smiles": "O=C(C[C@@H]1CC[C@@H](NC(=O)Nc2cc(F)ccc2F)[C@H](CO)O1)NCCCN1CCOCC1", "Tm shift activity": "inactive"}, {"smiles": "CCOC(=O)Cn1c2ccccc2n2nc(CCC(=O)O)c(=O)nc12", "Tm shift activity": "inactive"}, {"smiles": "COCC(=O)N1C[C@@H]2[C@H](c3ccccc31)[C@H](CO)N2C(=O)c1ccccc1F", "Tm shift activity": "inactive"}, {"smiles": "COc1ccccc1S(=O)(=O)N(C)C[C@@H]1Oc2cc(C#CCC(C)C)ccc2S(=O)(=O)N([C@@H](C)CO)C[C@H]1C", "Tm shift activity": "inactive"}, {"smiles": "O=C(C[C@H]1C[C@@H]2c3cc(NC(=O)NC4CCCC4)ccc3O[C@@H]2[C@H](CO)O1)NCc1ccc2c(c1)OCO2", "Tm shift activity": "inactive"}, {"smiles": "CCCNC(=O)COCc1cc(-c2ccc3c(c2)OCO3)on1", "Tm shift activity": "inactive"}, {"smiles": "O=C(COC(=O)CSc1ccc([N+](=O)[O-])cc1)NCCC1=CCCCC1", "Tm shift activity": "inactive"}, {"smiles": "O=C(NCC[C@@H]1CC[C@H](NC(=O)C2CCOCC2)[C@H](CO)O1)Nc1ccc(Cl)cc1", "Tm shift activity": "inactive"}, {"smiles": "Cc1nn(-c2ccccc2)c(Cl)c1/C=N/NC(=O)c1cccnc1", "Tm shift activity": "inactive"}, {"smiles": "CC(=O)Nc1ccc(C(=O)N/N=C/c2cc(Br)cc(Br)c2O)cc1", "Tm shift activity": "inactive"}, {"smiles": "COc1ccc(NS(=O)(=O)c2cccc(C(=O)NN=Cc3ccc(OC)c(O)c3)c2)cc1", "Tm shift activity": "inactive"}, {"smiles": "O=C(N/N=C/c1c[nH]c2ccccc12)c1ccc2c(c1)OCCO2", "Tm shift activity": "inactive"}, {"smiles": "Cc1c(/C=N\\NC(=O)c2cccc(F)c2)cnn1C", "Tm shift activity": "inactive"}, {"smiles": "COc1ccc(/C=N/NC(=O)c2cccc([N+](=O)[O-])c2)cc1OC", "Tm shift activity": "inactive"}, {"smiles": "CC1CC(CC(=O)NC(=S)Nc2ccccc2Cl)C(=O)O1", "note": "(centres undefined)", "Tm shift activity": "inactive"}, {"smiles": "CNC[C@H]1Oc2ccc(NC(=O)Cc3cn(C)c4ccccc34)cc2C(=O)N([C@H](C)CO)C[C@H]1C", "Tm shift activity": "inactive"}, {"smiles": "COc1ccc(S(=O)(=O)N(C)C[C@@H]2Oc3ccc(NC(=O)Nc4ccccc4)cc3CC(=O)N([C@H](C)CO)C[C@@H]2C)cc1", "Tm shift activity": "inactive"}, {"smiles": "CC(=O)Oc1ccc(C(=O)Nc2ccccc2C(=O)N2CCCCC2)cc1", "Tm shift activity": "inactive"}, {"smiles": "COc1ccccc1C(=O)NNC(=O)c1ccc(NC(=O)c2ccccc2)cc1", "Tm shift activity": "inactive"}, {"smiles": "CCCN(C)C[C@H]1Oc2cc(C#Cc3cccnc3)ccc2S(=O)(=O)N([C@H](C)CO)C[C@@H]1C", "Tm shift activity": "inactive"}, {"smiles": "C[C@@H]1CN([C@@H](C)CO)C(=O)c2cccc(NC(=O)c3ccc(-c4nccs4)cc3)c2O[C@@H]1CN(C)C", "Tm shift activity": "inactive"}]}]}
